Some test systems named below: SR leukemia; RPMI-8226 leukemia; OVCAR-8 ovarian; OVCAR-5 ovarian; OVCAR-4 ovarian; SK-OV-3 ovarian; IGROV1 ovarian; OVCAR-3 ovarian; HS 578T breast; NCI/ADR-RES ovarian; T-47D breast; BT-549 breast; MDA-MB-435 melanoma; SW-620 colon; MCF7 breast; HCT-116 colon; HCC-2998 colon; KM12 colon.
Assay in all cases: NCI-60 one-dose screen, 48 h (100 = growth as untreated, 0 = no growth, -100 = all killed)
Holding throughout (settings): 10 µM unless noted

The structures appear in SMILES notation. Compounds without any hit were thinned out: in the full panel of roughly 83,000, 20% have a hit.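 Cell lines were cultured in 96-well plates, exposed to a single compound concentration, and assessed for percent growth 48 hours later.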 Values without a mark were called inactive. Calls of active or inactive are those of the source. How the source made its calls: active means growth percent below 10; inactive means the rest.

Consider `CC(C)CCC[C@@H](C)[C@H]1CCC2C3=CCn4c(=O)ccc(=O)n4C3CC[C@@]21C` (stereo not given in full), for which the growth is -34.6% (active) with SR leukemia; -41.5% (active) with RPMI-8226 leukemia; -39.7% (active) in the assay with OVCAR-8 ovarian; -84.3% (active) with OVCAR-5 ovarian; -32.4% (active) with OVCAR-4 ovarian; -100% (active) in the assay with SK-OV-3 ovarian. The growth in the assay on IGROV1 ovarian was -82.4% (active); in the assay on OVCAR-3 ovarian it was -96.5% (active); with HS 578T breast, -12.2% (active); in the assay on NCI/ADR-RES ovarian it was -28.7% (active); in the assay with T-47D breast, -75.2% (active); in the assay with BT-549 breast, -30.9% (active). For the same compound, the growth is -87.1% (active) in the assay on MDA-MB-435 melanoma; -65.5% (active) in the assay with SW-620 colon; -92.5% (active) in the assay on MCF7 breast; -100% (active) in the assay with HCT-116 colon; -93.1% (active) in the assay with HCC-2998 colon; -97.5% (active) in the assay on KM12 colon.

For the compound `N#Cc1c(N)nc2c(nnn2-c2cccc(C(F)(F)F)c2)c1N`, the growth is 83.1% with SR leukemia; 82.4% with RPMI-8226 leukemia; 89.3% in the assay with OVCAR-8 ovarian; 102% in the assay with OVCAR-5 ovarian; 87.5% with OVCAR-4 ovarian; 84.9% in the assay on SK-OV-3 ovarian. Besides, the growth with IGROV1 ovarian is 81.1%; in the assay on OVCAR-3 ovarian, 97.9%; in the assay with HS 578T breast, 46.2%; in the assay with NCI/ADR-RES ovarian it was 95.8%; in the assay with T-47D breast, 48.1%; with BT-549 breast, 101%. Further, the growth is 108% in the assay with MDA-MB-435 melanoma; 95.4% in the assay on SW-620 colon; 60.1% in the assay with MCF7 breast; 97.4% with HCT-116 colon; 102% with HCC-2998 colon; 86.8% in the assay on KM12 colon.

Take `COc1cc2c(cc1OC)-c1ccc3cc4c(cc3c1N(CCCn1ccnc1)C2)OCO4`: the growth with SR leukemia is 7.86% (active); with RPMI-8226 leukemia, 0.821% (active); in the assay with OVCAR-8 ovarian it was 44.7%; in the assay on OVCAR-5 ovarian, 103%; in the assay with OVCAR-4 ovarian, 67.9%; with SK-OV-3 ovarian, 20.7%. Also, the growth is 38.3% in the assay with IGROV1 ovarian; 33.5% in the assay on OVCAR-3 ovarian; 91.5% with HS 578T breast; 94.4% in the assay with NCI/ADR-RES ovarian; -18.4% (active) in the assay on T-47D breast; 32.1% in the assay on BT-549 breast. Besides, the growth was 61.1% in the assay with MDA-MB-435 melanoma; 39.3% in the assay with SW-620 colon; 14% in the assay on MCF7 breast; 20% with HCT-116 colon; 82.8% in the assay on HCC-2998 colon; 76.1% in the assay with KM12 colon.

Turning to `COc1ccc(/C(C)=N/NS(=O)(=O)c2ccc(C)cc2)cc1OC`, the growth in the assay on SR leukemia is 137%; in the assay with RPMI-8226 leukemia, 95.3%; with OVCAR-8 ovarian, 104%; with OVCAR-5 ovarian, 109%; with OVCAR-4 ovarian it was 107%; in the assay with SK-OV-3 ovarian it was 86.8%. In addition, the growth in the assay with IGROV1 ovarian is 114%; with OVCAR-3 ovarian it was 110%; in the assay on HS 578T breast, 97.2%; in the assay on NCI/ADR-RES ovarian it was 101%; in the assay on T-47D breast it was 87.8%; with BT-549 breast it was 100%. Further, the growth in the assay with MDA-MB-435 melanoma is 103%; in the assay on SW-620 colon it was 102%; in the assay with MCF7 breast it was 102%; in the assay on HCT-116 colon, 95.1%; with HCC-2998 colon it was 99.9%; in the assay with KM12 colon, 108%.

Take `Cn1nnnc1-c1ccc(N)cc1`: the growth is 87.6% in the assay on SR leukemia; 103% in the assay with RPMI-8226 leukemia; 107% with OVCAR-8 ovarian; 94.1% in the assay with OVCAR-5 ovarian; 100% with OVCAR-4 ovarian; 95.8% with SK-OV-3 ovarian. The growth in the assay with IGROV1 ovarian was 99.2%; in the assay with OVCAR-3 ovarian, 101%; in the assay on HS 578T breast, 96.8%; in the assay on NCI/ADR-RES ovarian, 98.1%; with T-47D breast, 87.2%; in the assay on BT-549 breast, 93.4%. Further, the growth in the assay with MDA-MB-435 melanoma was 99.5%; in the assay on SW-620 colon, 104%; in the assay on MCF7 breast, 90.9%; in the assay with HCT-116 colon, 84.6%; with HCC-2998 colon, 100%.

Regarding `CC(C)N(CCOC(=O)Nc1ccccc1Cl)C(C)C`, the growth in the assay with SR leukemia was 89.7%; in the assay with RPMI-8226 leukemia, 96%; in the assay on OVCAR-8 ovarian, 99.7%; in the assay on OVCAR-5 ovarian it was 111%; in the assay on OVCAR-4 ovarian, 119%; in the assay on SK-OV-3 ovarian, 102%. For the same compound, the growth is 107% in the assay on IGROV1 ovarian; 112% with OVCAR-3 ovarian; 95.8% in the assay with HS 578T breast; 105% in the assay with NCI/ADR-RES ovarian; 107% with T-47D breast; 88.5% with BT-549 breast. Further, the growth with MDA-MB-435 melanoma is 113%; in the assay on SW-620 colon, 103%; in the assay with MCF7 breast it was 104%; in the assay with HCT-116 colon, 84.9%; with HCC-2998 colon, 102%; with KM12 colon, 104%.

`CCCCCOC(=O)c1ccc(NC(=O)CNCC(C)C)cc1`: the growth in the assay on SR leukemia was 82.2%; with RPMI-8226 leukemia, 73.1%; with OVCAR-8 ovarian it was 96.1%; in the assay with OVCAR-5 ovarian it was 98.9%; with OVCAR-4 ovarian, 101%; in the assay with SK-OV-3 ovarian, 95.4%. For the same compound, the growth in the assay with IGROV1 ovarian is 93.4%; in the assay with OVCAR-3 ovarian, 101%; in the assay on HS 578T breast, 96.9%; in the assay on NCI/ADR-RES ovarian, 101%; in the assay with T-47D breast it was 88.8%; in the assay with BT-549 breast, 91.8%. For the same compound, the growth in the assay with MDA-MB-435 melanoma is 99.2%; in the assay on SW-620 colon, 98.5%; in the assay on MCF7 breast, 94.3%; in the assay on HCT-116 colon, 84.9%; in the assay on HCC-2998 colon it was 97.9%; in the assay with KM12 colon, 104%.

For the compound `Cc1ccc(NC(=O)C(Cl)Cl)cc1`, the growth is 97.2% in the assay with SR leukemia; 97% in the assay on RPMI-8226 leukemia; 99.5% in the assay on OVCAR-8 ovarian; 98.5% in the assay on OVCAR-5 ovarian; 116% with OVCAR-4 ovarian; 105% with SK-OV-3 ovarian. The growth in the assay with IGROV1 ovarian is 95.4%; in the assay on OVCAR-3 ovarian, 112%; in the assay with HS 578T breast, 102%; in the assay on NCI/ADR-RES ovarian it was 99.9%; in the assay on T-47D breast, 96.6%; in the assay with BT-549 breast it was 110%. In addition, the growth in the assay with MDA-MB-435 melanoma was 107%; with SW-620 colon, 106%; with MCF7 breast, 94.6%; in the assay with HCT-116 colon, 96.5%; with HCC-2998 colon, 115%; in the assay with KM12 colon it was 104%.

On to `COC(=O)Nc1nc2ccc(C(=O)C3CC3)cc2[nH]1`, for which the growth in the assay with SR leukemia is -21.7% (active); with RPMI-8226 leukemia, -19.7% (active); in the assay with OVCAR-8 ovarian, 8.29% (active); in the assay on OVCAR-5 ovarian, 48.9%; in the assay with OVCAR-4 ovarian it was 44.7%; in the assay with SK-OV-3 ovarian, 22.7%. Also, the growth was -59.4% (active) with IGROV1 ovarian; -61.7% (active) in the assay on OVCAR-3 ovarian; -17.7% (active) in the assay with HS 578T breast; 9.11% (active) in the assay on NCI/ADR-RES ovarian; 57.1% in the assay on T-47D breast; 74.9% with BT-549 breast. In addition, the growth is -63.7% (active) with MDA-MB-435 melanoma; 20.6% with SW-620 colon; 4.01% (active) in the assay with MCF7 breast; 9.29% (active) in the assay on HCT-116 colon; -12.7% (active) in the assay with HCC-2998 colon.

The record behind these values is PubChem BioAssay (NCI).
